For one assay, the system named is NCBI gene 100848466. Put plainly: NVS_NR_bPR: NovaScreen (NVS) Nuclear Receptor Binding Assay for bovine Progextron Receptor (PR) (AID 2283343).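 For AC50: actives lower bound radioligand signal below DMSO meaning displacement of the label.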 In short, it runs like this: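 Scintillation counts of bound radioligand were read 18 hours after chemical addition to membranes extracted from bovine uterus. Displacement was scored as loss of signal relative to DMSO controls. Screening began at 25 uM in duplicate.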

Assay [1] deals with bovine Estrogen Receptor (ER), ESR1 (gene 407238) (UniProt P49884). The experiment in a line: NVS_NR_bER: NovaScreen (NVS) Nuclear Receptor Binding Assay for bovine Estrogen Receptor (ER) (AID 2283345).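 Note: actives lower the bound radioligand count which means they displace the ER ligand.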 In short, it runs like this: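 Scintillation counting of displaced radioligand gave the readout; bovine uterine membrane extract supplied the receptor. Measured 18 h post-dose, normalized to DMSO baseline. Single 25 uM duplicate screen preceded concentration-response follow-up.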

For assay [2], the target named is Estrogen receptor (Homo sapiens) (UniProt P03372). The experiment in a line: NVS_NR_hER: NovaScreen (NVS) Nuclear Receptor Binding Assay for human Estrogen Receptor (ER) (AID 2283348). The method, boiled down:
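MCF7-derived receptor extract, radiolabelled ligand, competitive displacement. Read: scintillation counts at 18 h. DMSO = negative control/baseline. Primary 25 uM duplicate; follow-up concentration–response.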

Assay [3] has the same target. Put plainly: OT_ER_ERaERa_1440: Odyssey Thera (OT) 24-hour HEK293T Protein-Complementation Assay for Estrogen Receptor-alpha/-alpha Homodimer (AID 2283349).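 Note: hits raise fluorescence above DMSO for agonists and antagonists alike.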 The method, boiled down:
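Cells (HEK293T) carrying the fragment-tagged ERα LBD (aa 310-547) pair are treated with chemical for 24 hours. Nuclear and/or cytoplasmic fluorescence is then quantified on a laser scanning cytometer. Activity is scored as signal gain against DMSO.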

Assay [4] addresses T1, Estrogen receptor (Homo sapiens) + Estrogen receptor beta (Homo sapiens) (UniProt P03372+Q92731). Put plainly: OT_ER_ERaERb_0480: Odyssey Thera (OT) 8-hour HEK293T Protein-Complementation Assay for Estrogen Receptor-alpha/-beta Heterodimer (AID 2283352). The method, boiled down: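 Increase in mean fluorescence intensity, measured by laser scanning plate cytometry, reported ER-alpha/ER-beta LBD complementation in HEK293T cells after 8 h chemical exposure. DMSO served as baseline; basal signal is low, punctate and cytoplasmic.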

The target in assay [5] is T1, Estrogen receptor (Homo sapiens) + Estrogen receptor beta (Homo sapiens). Put plainly: OT_ER_ERaERb_1440: Odyssey Thera (OT) 24-hour HEK293T Protein-Complementation Assay for Estrogen Receptor-alpha/-beta Homodimer (AID 2283356).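 Note: heteromer of ER alpha and ER beta binding domains; hits raise reporter fluorescence and both agonists and antagonists give an increase.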 In short, it runs like this:
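Heterodimerisation of ERα (aa 310-547) and ERβ (aa 263-489) ligand binding domains was tracked as fluorescence gain in stably transfected HEK293T cells following 24 h dosing, normalised to DMSO controls.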

Assay [6] has as its target Estrogen receptor beta (Homo sapiens) (UniProt Q92731). The experiment in a line: OT_ER_ERbERb_0480: Odyssey Thera (OT) 8-hour HEK293T Protein-Complementation Assay for Estrogen Receptor-beta/-beta Homodimer (AID 2283357).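 Note: active means signal gain over DMSO baseline.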 The method, boiled down: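 Homodimerization of ER-beta LBD measured by protein-fragment complementation in HEK293T; 8 h dosing; fixed, Draq5 counterstain; fluorescence intensity gain over DMSO baseline, positive fitting direction; laser scanning cytometry.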

In assay [7] the target is rat Mineralocorticoid Receptor (MR), Nr3c2 (gene 25672) (UniProt P22199). The experiment in a line: NVS_NR_rMR: NovaScreen (NVS) Nuclear Receptor Binding Assay for rat Mineralocorticoid Receptor (MR) (AID 2283355). In short, it runs like this: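 Radioligand displacement, scintillation readout; tissue source adrenalectomized rat brain supernatant. Read 24 h post-dose. Screened in duplicate at 25 uM, DMSO negative control, controls on every plate; actives re-run in concentration series.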

The target of assay [8] is rat Gamma-Aminobutyric Acid Type A Receptor BDZ, alpha 6 site (GABARa6), Gabra6 (gene 29708) (UniProt P30191). Put plainly: NVS_LGIC_rGABARa6: NovaScreen (NVS) Ligand-Gated Ion Channel Assay for rat Gamma-Aminobutyric Acid Type A Receptor BDZ, alpha 6 site (GABARa6) (AID 2283339). The method, boiled down: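 Actives from a 25 uM duplicate screen were retested in concentration series (max 50 uM). Specific radioligand displacement from rat cerebellar membranes was counted by filter-based scintillation at 1 h; DMSO served as baseline.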

Assay [9] in a line: NVS_IC_rCaBTZCHL: NovaScreen (NVS) Ion Channel Assay for Calcium Channel, Type L, Benzothiazepine Site (CaBTZCHL) (AID 2283337). In short, it runs like this:
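Test chemicals were added to rat cortical membranes and incubated 1.5 h with a tritiated or iodinated radioligand for the benzothiazepine site. Bound ligand was separated by filtration and counted. Actives from the 25 uM duplicate screen were retested in concentration series.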

For assay [10], the target named is rat Glutamate, MK-801 Agonist Site (GluNMDA_MK801), Grin1 (gene 24408) (UniProt P35439). The experiment in a line: NVS_LGIC_rGluNMDA_MK801_Agonist: NovaScreen (NVS) Ligand-Gated Ion Channel Assay for rat Glutamate, MK-801 Agonist Site (GluNMDA_MK801) (AID 2283340). The method, boiled down: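 Rat forebrain membrane preparation; MK-801-site radioligand binding read by filtration and scintillation after 1.5 h. Single-point 25 uM duplicate screen, followed by singleton concentration series to 50 uM max; DMSO baseline.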

Assay [11] has as its target rat Glycine Receptor, Strychnine-sensitive (GlyRStrySens), Glra1 (gene 25674) (UniProt P07727). The experiment in a line: NVS_LGIC_rGlyRStrySens: NovaScreen (NVS) Ligand-Gated Ion Channel Assay for rat Glycine Receptor, Strychnine-sensitive (GlyRStrySens) (AID 2283341). The method, boiled down:
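Radioligand displacement on rat spinal cord membranes, 1 hr, filter scintillation read-out. Single-concentration duplicate screen at 25 uM; chemicals meeting threshold (e.g., 30% inhibition) rerun in concentration-response up to 50 uM. Loss of binding fitted versus DMSO.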

Assay [12] concerns the target human Constitutive Androstane Receptor (CAR), NR1I3 (gene 9970) (UniProt Q14994). The experiment in a line: NVS_NR_hCAR_Antagonist: NovaScreen (NVS) Nuclear Receptor Binding Assay for human Constitutive Androstane Receptor Antagonism (CAR) (AID 2283344). The method, boiled down:
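Single 25 uM duplicate primary screen, with concentration-series follow-up on actives. Cell-free binding format run in antagonist mode, TR-FRET signal taken 1 h post-dose; activity is signal loss relative to DMSO.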

Assay [13] addresses chimpanzee Androgen Receptor (AR), AR (gene 747460) (UniProt O97775). The experiment in a line: NVS_NR_cAR: NovaScreen (NVS) Nuclear Receptor Binding Assay for chimpanzee Androgen Receptor (AR) (AID 2283346).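 Note: radioligand displacement from AR measured by scintillation counting in a cell-free assay.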 The method, boiled down:
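Radioligand binding to chimpanzee AR expressed in Sf9/Sf21 cells, cell-free, measured 72 h after dosing by lysate-based scintillation counting. Loss of signal vs DMSO; initial duplicate screen at 25 uM, actives retested in concentration series.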

In assay [14] the target is Androgen Receptor/SRC-1 Co-activator, AR (gene 367) (UniProt P10275). The experiment in a line: OT_AR_ARSRC1_0960: Odyssey Thera (OT) 16-hour HEK293T Protein-Complementation Assay for Androgen Receptor/SRC-1 Co-activator (AID 2283353).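 Note: actives raise the signal above DMSO so potency reflects increased AR and SRC-1 complex.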 The method, boiled down:
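Stable HEK293T line carries AR and SRC-1 each linked to a Venus fragment; chemicals are applied for 16 h, cells imaged at two wavelengths, and the 488 nm nucleus/cytoplasm ratio is taken as the signal, rising relative to DMSO.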

The target is the same in assay [15]. Put plainly: OT_AR_ARSRC1_0480: Odyssey Thera (OT) 8-hour HEK293T Protein-Complementation Assay for Androgen Receptor/SRC-1 Co-activator (AID 2283354).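 Note: hits raise the complementation signal above DMSO so AC50 marks enhancers.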 The method, boiled down:
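Split-Venus PCA, stable HEK293T, AR/SRC-1 fusions; 8 h exposure. Readout: 488nm N/C fluorescence ratio, ≥400 cells/image; fitted upward vs DMSO baseline.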

The subject of assay [16] is guinea pig Histamine Receptor (H2), gene 100729734. The experiment in a line: NVS_GPCR_gH2: NovaScreen (NVS) G Protein-Coupled Receptor Assay for guinea pig Histamine Receptor (H2) (AID 2283342). The method, boiled down:
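Guinea pig striatal membrane preparation with specific radioligand; bound counts measured by filtration and scintillation 1 h post-dosing, DMSO as baseline. Chemicals passing a 25 uM duplicate screen were titrated to a 50 uM maximum.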

Assay [17] addresses Bile acid receptor (Homo sapiens) (UniProt Q96RI1). Put plainly: NVS_NR_hFXR_Antagonist: NovaScreen (NVS) Nuclear Receptor Binding Assay for human Farnesoid X Receptor Antagonism (FXR) (AID 2283350). The method, boiled down: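 Antagonist-format time-resolved FRET binding assay with extracted human receptor protein, read 1 hour after compound addition. Compounds first screened at 25 uM in duplicate, then actives tested in concentration series, with loss of signal relative to DMSO.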

Assay [18] addresses bovine Gamma-Aminobutyric Acid Type A Receptor Agonist (GABAR Agonist), GABRA1 (gene 780973) (UniProt P08219). Put plainly: NVS_LGIC_bGABAR_Agonist: NovaScreen (NVS) Ligand-Gated Ion Channel Assay for bovine Gamma-Aminobutyric Acid Type A Receptor Agonist (GABAR Agonist) (AID 2283338). The method, boiled down:
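Radioligand binding to bovine cerebellar membranes in agonist format, read by filter-based scintillation counting after 1 h. Primary screen in duplicate at 25 uM, with actives followed in concentration series. Gain of signal versus DMSO.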

Data on 11 compounds can be found in PubChem BioAssay (EPA / NIEHS).

Values joined by “and” are separate entries in the source; they are usually repeats but may differ in a detail not shown here. Equal entries are not always repeated. Records with an inconclusive call do not appear. Some compounds were tested as several samples or in several runs, with calls that do not always agree. Active and inactive are the calls of the source. Rule for the calls: active = hit-call score of the fitted dose curve at least 0.9, where 1 is the maximum; inconclusive = response in the unintended direction; inactive = score below 0.9.

Estrogen receptor (Homo sapiens), sequence (P03372 whole entry, looked up): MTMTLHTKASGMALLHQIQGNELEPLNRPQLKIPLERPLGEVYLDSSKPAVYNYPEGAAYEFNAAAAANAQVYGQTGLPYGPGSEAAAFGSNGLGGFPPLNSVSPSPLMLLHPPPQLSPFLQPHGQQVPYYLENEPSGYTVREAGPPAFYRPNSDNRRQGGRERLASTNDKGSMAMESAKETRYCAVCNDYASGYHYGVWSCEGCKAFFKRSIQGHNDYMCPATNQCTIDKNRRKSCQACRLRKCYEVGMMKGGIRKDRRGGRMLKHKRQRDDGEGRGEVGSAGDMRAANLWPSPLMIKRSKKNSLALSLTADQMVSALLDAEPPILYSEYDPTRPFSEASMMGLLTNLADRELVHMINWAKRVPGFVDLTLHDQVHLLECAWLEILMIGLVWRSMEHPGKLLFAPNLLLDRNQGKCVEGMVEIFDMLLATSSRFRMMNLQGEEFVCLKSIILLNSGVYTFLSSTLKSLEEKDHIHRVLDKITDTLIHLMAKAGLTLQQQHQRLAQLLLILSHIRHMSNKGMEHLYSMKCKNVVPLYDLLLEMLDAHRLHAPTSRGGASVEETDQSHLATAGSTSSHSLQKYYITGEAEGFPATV
T1 sequence (P03372 whole entry, looked up, the tested form may be a part): as the sequence (P03372 whole entry, looked up) above
T1 sequence (Q92731 whole entry, looked up, the tested form may be a part): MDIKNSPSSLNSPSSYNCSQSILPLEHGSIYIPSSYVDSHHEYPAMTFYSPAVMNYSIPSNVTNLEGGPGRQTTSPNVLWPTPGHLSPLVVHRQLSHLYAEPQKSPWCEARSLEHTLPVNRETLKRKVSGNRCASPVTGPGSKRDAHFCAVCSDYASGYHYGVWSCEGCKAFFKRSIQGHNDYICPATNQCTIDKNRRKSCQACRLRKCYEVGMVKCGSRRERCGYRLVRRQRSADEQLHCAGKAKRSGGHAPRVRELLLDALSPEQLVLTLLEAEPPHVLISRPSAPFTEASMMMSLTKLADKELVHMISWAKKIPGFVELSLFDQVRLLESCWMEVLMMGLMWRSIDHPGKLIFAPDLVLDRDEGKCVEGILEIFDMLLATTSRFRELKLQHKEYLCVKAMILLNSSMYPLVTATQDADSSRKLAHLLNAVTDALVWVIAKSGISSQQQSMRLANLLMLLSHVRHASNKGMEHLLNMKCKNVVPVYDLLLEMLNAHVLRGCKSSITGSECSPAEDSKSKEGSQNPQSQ
Androgen Receptor/SRC-1 Co-activator, AR (gene 367), sequence (P10275 whole entry, looked up, the tested form may be a part): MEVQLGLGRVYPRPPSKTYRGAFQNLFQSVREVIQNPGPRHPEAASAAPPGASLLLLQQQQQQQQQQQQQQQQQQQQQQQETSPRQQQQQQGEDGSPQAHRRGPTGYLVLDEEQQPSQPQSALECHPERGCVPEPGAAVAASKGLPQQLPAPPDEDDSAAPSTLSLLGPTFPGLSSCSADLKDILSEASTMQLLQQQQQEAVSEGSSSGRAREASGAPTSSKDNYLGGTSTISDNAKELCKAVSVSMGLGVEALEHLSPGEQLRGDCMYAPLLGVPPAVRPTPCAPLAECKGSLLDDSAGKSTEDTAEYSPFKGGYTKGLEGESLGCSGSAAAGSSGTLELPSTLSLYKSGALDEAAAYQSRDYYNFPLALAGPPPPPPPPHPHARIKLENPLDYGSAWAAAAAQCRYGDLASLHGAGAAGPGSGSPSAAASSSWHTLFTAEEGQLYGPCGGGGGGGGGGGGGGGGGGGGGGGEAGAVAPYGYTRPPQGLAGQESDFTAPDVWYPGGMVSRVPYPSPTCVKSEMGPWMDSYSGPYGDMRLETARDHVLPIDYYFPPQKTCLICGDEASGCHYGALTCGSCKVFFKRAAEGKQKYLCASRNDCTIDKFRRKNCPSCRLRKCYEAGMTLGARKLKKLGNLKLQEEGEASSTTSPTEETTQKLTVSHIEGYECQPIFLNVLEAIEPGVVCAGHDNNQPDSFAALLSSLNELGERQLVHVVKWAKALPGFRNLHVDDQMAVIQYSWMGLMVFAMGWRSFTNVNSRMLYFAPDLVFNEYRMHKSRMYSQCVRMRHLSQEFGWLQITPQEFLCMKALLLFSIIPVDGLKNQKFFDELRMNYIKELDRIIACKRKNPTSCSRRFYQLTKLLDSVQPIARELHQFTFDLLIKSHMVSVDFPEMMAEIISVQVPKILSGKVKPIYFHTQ
chimpanzee Androgen Receptor (AR), AR (gene 747460), sequence (O97775 whole entry, looked up): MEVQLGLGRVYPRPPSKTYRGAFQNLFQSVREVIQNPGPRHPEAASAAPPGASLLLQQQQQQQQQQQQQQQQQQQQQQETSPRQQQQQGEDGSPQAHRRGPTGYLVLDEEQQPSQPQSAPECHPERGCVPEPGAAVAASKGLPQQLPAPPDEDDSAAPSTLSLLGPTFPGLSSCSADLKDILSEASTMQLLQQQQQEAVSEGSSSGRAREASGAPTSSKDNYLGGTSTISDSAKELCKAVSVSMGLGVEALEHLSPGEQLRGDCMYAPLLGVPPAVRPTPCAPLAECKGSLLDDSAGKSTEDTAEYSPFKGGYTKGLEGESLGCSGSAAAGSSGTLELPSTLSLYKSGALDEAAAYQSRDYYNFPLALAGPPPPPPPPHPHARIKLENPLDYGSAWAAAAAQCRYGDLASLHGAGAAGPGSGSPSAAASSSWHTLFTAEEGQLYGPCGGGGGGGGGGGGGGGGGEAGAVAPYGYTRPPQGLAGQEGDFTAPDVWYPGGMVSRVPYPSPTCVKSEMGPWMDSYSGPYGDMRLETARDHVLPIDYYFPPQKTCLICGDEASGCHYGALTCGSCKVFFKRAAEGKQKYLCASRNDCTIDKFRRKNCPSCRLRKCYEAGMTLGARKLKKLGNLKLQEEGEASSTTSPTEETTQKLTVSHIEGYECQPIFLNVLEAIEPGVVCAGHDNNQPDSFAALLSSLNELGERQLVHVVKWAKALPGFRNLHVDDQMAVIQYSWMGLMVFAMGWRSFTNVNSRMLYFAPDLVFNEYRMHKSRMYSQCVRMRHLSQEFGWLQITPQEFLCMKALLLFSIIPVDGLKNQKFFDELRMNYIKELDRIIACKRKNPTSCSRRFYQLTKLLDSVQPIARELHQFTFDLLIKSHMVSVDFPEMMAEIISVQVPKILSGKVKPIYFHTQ
human Constitutive Androstane Receptor (CAR), NR1I3 (gene 9970), sequence (Q14994 whole entry, looked up): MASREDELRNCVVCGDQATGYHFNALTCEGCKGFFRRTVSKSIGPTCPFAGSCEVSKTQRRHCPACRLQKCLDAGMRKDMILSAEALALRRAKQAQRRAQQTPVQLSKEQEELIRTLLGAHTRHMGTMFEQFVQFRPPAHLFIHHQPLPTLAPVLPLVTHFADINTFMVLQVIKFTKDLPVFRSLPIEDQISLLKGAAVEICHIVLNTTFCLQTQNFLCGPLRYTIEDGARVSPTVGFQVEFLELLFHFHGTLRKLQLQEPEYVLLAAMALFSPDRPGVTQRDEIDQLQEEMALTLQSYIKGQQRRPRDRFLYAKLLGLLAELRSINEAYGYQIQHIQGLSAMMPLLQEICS
bovine Estrogen Receptor (ER), ESR1 (gene 407238), sequence (P49884 whole entry, looked up): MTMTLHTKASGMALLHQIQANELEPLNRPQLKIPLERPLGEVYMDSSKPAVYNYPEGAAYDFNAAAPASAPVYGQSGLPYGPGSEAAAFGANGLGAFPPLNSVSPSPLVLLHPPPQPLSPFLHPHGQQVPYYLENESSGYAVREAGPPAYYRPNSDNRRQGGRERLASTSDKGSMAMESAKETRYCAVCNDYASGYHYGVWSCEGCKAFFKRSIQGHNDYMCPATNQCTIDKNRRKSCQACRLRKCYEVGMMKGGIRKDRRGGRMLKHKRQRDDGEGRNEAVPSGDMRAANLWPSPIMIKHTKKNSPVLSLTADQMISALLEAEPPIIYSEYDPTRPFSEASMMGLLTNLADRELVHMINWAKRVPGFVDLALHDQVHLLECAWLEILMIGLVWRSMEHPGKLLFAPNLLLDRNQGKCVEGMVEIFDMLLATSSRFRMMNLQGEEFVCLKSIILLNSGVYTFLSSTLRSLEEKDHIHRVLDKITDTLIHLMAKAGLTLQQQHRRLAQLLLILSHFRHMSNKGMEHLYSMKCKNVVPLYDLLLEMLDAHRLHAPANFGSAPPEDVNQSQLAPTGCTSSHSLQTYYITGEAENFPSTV
Estrogen receptor beta (Homo sapiens), sequence (Q92731 whole entry, looked up, the tested form may be a part): as the sequence (Q92731 whole entry, looked up, the tested form may be a part) above

A word on the AC50: it is the midpoint of the concentration-response curve, whichever way the signal moves. On to `COP(=S)(OC)Oc1ccc(SC)c(C)c1`, for which the AC50 in the assay with NCBI gene 100848466 is 16.3 µM (active). The call in assay [1], in [2], in [3], in assay [4], in assay [5] and in assay [6] was inactive.

With `CNC(=O)CSP(=S)(OC)OC`, the outcome (in the assay on NCBI gene 100848466; in assay [3]; in [7]; in [5]; in assay [6]) was inactive.

Turning to `CC(C)OC(=O)Nc1cccc(Cl)c1`, the compound was called inactive in assay [8], in assay [3], in assay [4] and in assay [5].

As to `CC[C@H](C)[C@H]1O[C@]2(C=C[C@@H]1C)C[C@@H]1C[C@@H](C/C=C(\C)[C@@H](O[C@H]3C[C@H](OC)[C@@H](O[C@H]4C[C@H](OC)[C@@H](O)[C@H](C)O4)[C@H](C)O3)[C@@H](C)/C=C/C=C3\CO[C@@H]4[C@H](O)C(C)=C[C@@H](C(=O)O1)[C@]34O)O2` (tested in a mixture with another compound), the AC50 is 15.5 µM (active) in assay [9]; 0.494 µM (active) in assay [11]; 6.14 µM (active) in the assay with NCBI gene 100848466; 10.1 µM (active) in [12]; 5.41 µM (active) in assay [13]. Besides, the outcome in assay [10], in [1] and in assay [3] was inactive.

As for `O=[N+]([O-])c1c(Cl)c(Cl)c(Cl)c(Cl)c1Cl`, the compound was classed as inactive (in the assay with NCBI gene 100848466; in assay [12]; in assay [1]; in assay [3]; in [4]; in assay [14]). The result in assay [15], in assay [5] and in assay [6] was inactive.

For the compound `CC(C)(C)C(O)C(Oc1ccc(Cl)cc1)n1cncn1` (stereo not given), the AC50 is 39.8 µM (active) in the assay on NCBI gene 100848466; 19.6 µM (active) and 25 µM (active) and 20.5 µM (active) in assay [13]; 67.3 µM (active) in [6]. Moreover, the outcome in [12] was inactive.

With `CCOCN(C(=O)CCl)c1c(C)cccc1CC`, the call in assay [16], in assay [3] and in [5] was inactive. In addition, the AC50 in assay [12] is 13.9 µM (active); in assay [13] it was 15.5 µM (active).

For `CNC(=O)Oc1ccccc1OC(C)C`, the compound was classed as inactive in [12], in [1], in assay [3], in assay [4], in assay [5] and in assay [6].

As to `CCCN(CCOc1c(Cl)cc(Cl)cc1Cl)C(=O)n1ccnc1`, the AC50 with NCBI gene 100848466 was 5.4 µM (active); in assay [12] it was 32 µM (active); in [13], 19.7 µM (active). Further, the call in assay [17] and in [6] was inactive.

In the case of `ClC1C(Cl)C(Cl)C(Cl)C(Cl)C1Cl` (stereo not given), the result (in the assay with NCBI gene 100848466; in assay [6]) was inactive. Also, in [6], the concentration at half-maximal activity (AC50) is 50 µM (active).

For `O=[N+]([O-])/N=C1\NCCN1Cc1ccc(Cl)nc1`, the result (in [18]; with NCBI gene 100848466; in [2]; in assay [3]; in assay [17]; in assay [4]) was inactive. Also, the call in assay [14], in [5] and in [6] was inactive.
